Laboratory results taken from PubChem BioAssay (NCI).
This is part of a sample that, as a whole, favours compounds with a hit. Of some 83,000 tested, about 20% had one in any assay.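 Compound tested at a single concentration for 48 hours in 96-well plates; a percent growth value below 10 was scored as active.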 Activity calls are given as the source filed them.

Tests used:
Assay in all cases: NCI-60 one-dose screen, 48 h (100 = growth as untreated, 0 = no growth, -100 = all killed)
Conditions in all cases: 10 µM unless noted
[1] = test system: NCI-H23 lung
[2] = test system: NCI-H226 lung
[3] = test system: NCI-H322M lung
[4] = test system: HOP-62 NSCLC
[5] = test system: NCI-H460 lung
[6] = test system: HOP-92 NSCLC
[7] = test system: NCI-H522 lung
[8] = test system: A549/ATCC NSCLC
[9] = test system: 786-0 renal
[10] = test system: COLO 205 colon
[11] = test system: DU-145 prostate
[12] = test system: K-562 leukemia
[13] = test system: MALME-3M melanoma
[14] = test system: MDA-MB-231 breast
[15] = test system: RXF 393 renal
[16] = test system: SF-268 CNS
[17] = test system: SF-295 CNS
[18] = test system: UACC-257 melanoma
[19] = test system: M14 melanoma
[20] = test system: SF-539 CNS

Measured: growth

CC(C)CCC1C(=O)NC(=O)NC1=O
inactive: [1] 99.4% | [2] 116% | [3] 94.4% | [4] 87.4% | [5] 97.7% | [6] 109% | [7] 79.4% | [8] 78.5% | [9] 104% | [10] 100% | [11] 109% | [12] 109% | [13] 88.9% | [14] 97.3% | [15] 117% | [16] 96.2% | [17] 98.4% | [18] 95.5% | [19] 99.9%

CCC(=O)C(CC(C)[N+](C)(C)C)(c1ccccc1)c1ccccc1 (stereo not given)
inactive: [1] 91.7% | [2] 87.8% | [3] 103% | [4] 91.6% | [5] 106% | [6] 103% | [7] 86.1% | [8] 95.8% | [9] 92.9% | [10] 85.8% | [11] 112% | [12] 103% | [13] 106% | [15] 104% | [16] 103% | [17] 95.3% | [20] 96.6% | [18] 94.7% | [19] 96.2%

CCOC(=O)c1ccccc1C(=O)OCC
inactive: [1] 109% | [2] 94.6% | [3] 97.8% | [4] 92.6% | [5] 112% | [6] 89.4% | [7] 61.1% | [8] 99.2% | [9] 96.4% | [10] 120% | [11] 118% | [13] 102% | [14] 93.3% | [15] 121% | [16] 110% | [17] 83.5% | [20] 107% | [18] 91.3% | [19] 103%

O=C1CCCCC1CN1CCCCC1 (stereo not given)
inactive: [1] 99.6% | [2] 104% | [3] 94.6% | [4] 93% | [5] 101% | [6] 97.2% | [7] 84.3% | [8] 94.9% | [9] 106% | [11] 100% | [12] 119% | [13] 86.2% | [14] 116% | [15] 121% | [16] 97.7% | [17] 97.2% | [20] 97% | [18] 96.2% | [19] 109%

COc1c(O)cc2c(c1OC)-c1ccc(SC)c(=O)cc1C(NC(C)=O)CC2 (stereo not given)
inactive: [1] 21.4% | [2] 23.1% | [3] 41.1% | [4] 22.2% | [8] 46.4% | [9] 19.1% | [13] 39.9% | [15] 20.3% | [16] 29.7% | [18] 20.1% | [19] 15.7%
active: [5] 3% | [7] -46.8% | [10] -44.6% | [11] -28.7% | [12] -24.9% | [14] 2.58% | [17] 9.18% | [20] -15%

COc1ccn(C)c(=O)c1C#N
inactive: [1] 105% | [2] 91.6% | [3] 92.3% | [4] 83.5% | [5] 108% | [6] 116% | [7] 66.5% | [8] 83.7% | [9] 104% | [10] 95.9% | [11] 106% | [12] 105% | [13] 106% | [14] 90.7% | [15] 107% | [16] 94.3% | [17] 101% | [18] 87% | [19] 102%

c1ccc2c(c1)sc1ccccc12
inactive: [1] 99.8% | [2] 94.7% | [3] 95.7% | [4] 97.7% | [5] 109% | [6] 74.7% | [7] 98.9% | [9] 105% | [10] 98.6% | [11] 110% | [12] 105% | [13] 84% | [14] 93.8% | [15] 107% | [16] 109% | [17] 101% | [20] 93.9% | [18] 109% | [19] 94%

O=S(=O)(F)c1cccc(Cl)c1C[P+](c1ccccc1)(c1ccccc1)c1ccccc1
inactive: [1] 108% | [2] 93.4% | [3] 97.9% | [4] 93.3% | [5] 106% | [6] 91.3% | [7] 88.8% | [8] 93.9% | [9] 104% | [10] 99.9% | [11] 109% | [12] 77.2% | [13] 90.4% | [14] 98.6% | [16] 105% | [17] 92.3% | [20] 103% | [18] 89.7% | [19] 102%

Cc1cc(NC(=O)NCCCOc2ccc(N3C(N)=NC(N)=NC3(C)C)cc2Cl)ccc1S(=O)(=O)F
inactive: [1] 24.1% | [2] 55.7% | [4] 51.9% | [5] 13.6% | [6] 74.6% | [8] 14.7% | [9] 40.1% | [10] 27.9% | [11] 33.6% | [12] 25.1% | [13] 55.6% | [14] 71.7% | [15] 48.6% | [16] 32.7% | [17] 30.4% | [20] 17.5% | [18] 25.9% | [19] 41%
active: [7] 7.9%

CCC(Br)(CC)C(=O)NC(N)=O
inactive: [1] 108% | [2] 96.4% | [3] 106% | [5] 103% | [6] 103% | [7] 105% | [8] 104% | [9] 107% | [10] 108% | [11] 107% | [12] 105% | [13] 106% | [14] 121% | [15] 114% | [16] 102% | [17] 97.7% | [20] 89.9% | [18] 104% | [19] 102%

O=C1c2ccccc2C(=O)N1N1CC1c1ccccc1 (stereo not given)
inactive: [1] 96.3% | [2] 102% | [3] 92.5% | [4] 111% | [5] 111% | [7] 85.9% | [8] 98.8% | [9] 98.9% | [10] 101% | [11] 109% | [12] 97.7% | [13] 91.9% | [14] 118% | [15] 107% | [16] 104% | [17] 104% | [20] 102% | [18] 101% | [19] 100%

Nc1nc(=S)nc(N)[nH]1
inactive: [1] 89.5% | [2] 96.9% | [3] 102% | [4] 89% | [5] 111% | [7] 75.5% | [9] 88.6% | [11] 113% | [12] 103% | [13] 102% | [14] 92.1% | [15] 101% | [16] 93.3% | [17] 95.9% | [20] 97.1% | [18] 87.2% | [19] 89.5%

Cc1c2ccncc2c(C)c2c1[nH]c1ccccc12
active: [1] -79.5% | [2] -0.884% | [3] -83.3% | [5] -69.2% | [7] -50.6% | [8] -65.4% | [9] -95.9% | [10] -87.1% | [11] -97.8% | [12] 3.9% | [13] -77.8% | [14] -68.9% | [15] -87.3% | [16] -77.1% | [17] -84.7% | [20] -93.6% | [18] -62.1% | [19] -89.9%

O=NN(c1ccccc1)c1ccccc1
inactive: [1] 98.3% | [2] 95% | [3] 94.1% | [5] 102% | [6] 88.1% | [7] 105% | [8] 96% | [9] 105% | [10] 110% | [11] 103% | [12] 113% | [13] 86.2% | [14] 98.9% | [15] 98.3% | [16] 100% | [17] 102% | [20] 106% | [18] 96% | [19] 106%

O=c1[nH]c(=O)[nH]c(=O)[nH]1
inactive: [1] 97.9% | [2] 122% | [4] 85.2% | [5] 111% | [6] 113% | [7] 95.5% | [8] 108% | [9] 96.9% | [10] 115% | [11] 119% | [12] 65.2% | [13] 114% | [14] 122% | [15] 91.1% | [16] 116% | [17] 97.6% | [20] 104% | [18] 146% | [19] 111%

Nc1ccc2c(c1)Cc1cc(N)ccc1-2
inactive: [1] 92.3% | [2] 91.4% | [4] 87.1% | [5] 93.1% | [6] 76.5% | [7] 92.8% | [8] 84.3% | [9] 105% | [10] 90% | [11] 107% | [12] 112% | [13] 85.7% | [14] 75.6% | [15] 87.9% | [16] 95.4% | [17] 100% | [20] 96.8% | [18] 91.3% | [19] 92.7%

O=[N+]([O-])c1cc(Cl)c(Cl)c([N+](=O)[O-])c1Cl
inactive: [1] 85.6% | [2] 81.4% | [4] 119% | [5] 99.7% | [6] 74.9% | [8] 92.5% | [9] 114% | [11] 85.4% | [14] 91.8% | [15] 55.5% | [16] 84.2% | [17] 134% | [20] 103% | [18] 16.1%
active: [7] -86.7% | [10] -23.8% | [12] 7.08% | [13] -26% | [19] 3.65%
